Measured values taken from paper PMC4552634, “A New Set of Chemical Starting Points with Plasmodium falciparum Transmission-Blocking Potential for Antimalarial Drug Discovery” (PLoS ONE, 2015).
Like-named read-outs stand apart in the source and are kept apart here. About 3,200 (25%) of roughly 13,000 compounds showed an effect of 50% or more. The list shows a part of the results.

System: P. falciparum stage V gametocytes
Design: BacTiter-Glo ATP luminescence viability of purified stage V gametocytes in 384-well plates, per cent inhibition versus DMSO
Details: 48 h, 5 µM, inhibitor

| SMILES | % Inhibition | % Inhibition (% Inhibition) |
| --- | --- | --- |
| COc1cccc(C23N=C(Nc4nc5ccccc5[nH]4)NC2(c2cccc(OC)c2)NC(Nc2nc4ccccc4[nH]2)=N3)c1 (stereo not drawn) [TCMDC-139087] | 19.76% | – |
| O=C(/C=C/c1ccc(Cl)c(Cl)c1)NCCCCCN1CCC(NC(=O)Nc2cccc(Cl)c2)CC1 [TCMDC-135711] | 59.36% | – |
| COc1ccc2ncc(F)c(CCN3CC[C@@H](CNCc4nc5c(cc4C)SCC(=O)N5)C3)c2n1 [TCMDC-136056] | 97.91% | – |
| COc1cccc(CN(C(=O)Nc2ccccc2F)[C@H]2C[C@H]3C(=O)Nc4cc(F)ccc4C(=O)N3C2)c1 [TCMDC-134304] | 17.59% | – |
| COc1cc(C(=O)NC2CCN(Cc3ccccc3)CC2)ccc1-c1nc2cc(Cl)c(Cl)cc2[nH]1 [TCMDC-140078] | -56.44% | – |
| Cc1cc(NC(=O)Nc2ccc(I)c(OCCN(C)C)c2)ccc1Br [TCMDC-139108] | -4.695% | – |
| Cc1onc(-c2ccccc2)c1-c1nc(NCc2ccccc2Cl)no1 [TCMDC-134205] | -12.6% | – |
| COc1ccc(CCNCCCCNCCc2ccc(OC)c3ccccc23)c2ccccc12 [TCMDC-137961] | 106.4% | – |
| O=C(Nc1cc(F)cc(F)c1)NC1CCN(CCCCCNC(=O)C2CC2c2ccc(Cl)c(Cl)c2)CC1 (centres unmarked) [TCMDC-136252] | 75.57% | – |
| COc1ccc(S(=O)(=O)N2CCCC(C)C2)cc1N1CCN(C(=O)c2ccc([N+](=O)[O-])o2)CC1 (centres unmarked) [TCMDC-124803] | 27.68% | – |
| CCN(CC)c1nc(-c2ccccc2)cc(-c2ccccc2)c1C#N [TCMDC-125830] | -26.16% | – |
| O=C(NCCN1CCCC1)c1cccc(-c2ccc(-c3nc4ccc(C(F)(F)F)cc4[nH]3)cc2)c1 [TCMDC-132322] | -42.59% | – |
| O=C(c1cc(C(=O)Nc2ccc(F)cc2)c(=O)n(-c2ccc(F)cc2)c1)c1cc(Cl)ccc1O [TCMDC-123626] | 8.881% | – |
| O=C(NC1CCN(Cc2ccccc2)CC1)c1cc(C(=O)NC2CCN(Cc3ccccc3)CC2)cc(C(=O)NC2CCN(Cc3ccccc3)CC2)c1 [TCMDC-124568] | 67.11% | – |
| COc1ccccc1-c1cccc(CNC2CCN(CC3Cn4c(=O)ccc5ccc(F)c3c54)CC2)c1 (centres unmarked) [TCMDC-134411] | 15.92% | – |
| CN1CCCc2ccc(NC(=O)c3cc(-c4ccc(Cl)cc4)cs3)cc2C1 [TCMDC-133946] | 39.01% | – |
| Cc1ccc(C2=NNC3(S2)C(=O)N(C)c2ccccc23)cc1 (stereo not drawn) [TCMDC-123863] | 24.25% | – |
| O=C(Nc1ccc(Cl)cc1)Nc1ccc(Cn2ncc(N3CCCNCC3)c(Cl)c2=O)cc1 [TCMDC-133331] | -14.26% | – |
| O=C(c1cc(C(=O)NCc2ccc(Cl)cc2)c(=O)n(Cc2ccc(Cl)cc2)c1)c1cc(F)ccc1O [TCMDC-125145] | -12.34% | – |
| CN1CCC(NCc2ccc(-c3cnc(NCc4ccccc4)nc3)cc2)CC1 [TCMDC-134120] | 82.56% | – |
| O=C(CSc1n[nH]c(-c2ccccc2Br)n1)c1c[nH]c2ccccc12 [TCMDC-123710] | 82.49% | – |
| CCC1CN2CCc3c([nH]c4ccccc34)[C@@H]2C[C@@H]1CC1NCCc2cc(OC)c(OC)cc21 (some centres unmarked) [TCMDC-142009] | – | -17.31% |
| Cc1cccc(Nc2nc(N[C@@H]3CCCNC3)nc3cc[nH]c(=O)c23)c1 [TCMDC-134835] | -44.23% | – |
| N#Cc1ccc(N2CCN(Cc3cccc(-c4ccc(-c5nc6cc(C(F)(F)F)ccc6[nH]5)s4)c3)CC2)nc1.O=C(O)C(F)(F)F [TCMDC-133114] | -37.6% | – |

| SMILES | % Inhibition | % Inhibition (% Inhibition) |
| --- | --- | --- |
| NCc1ccc(Nc2nccc(Nc3ccc(-c4ccccc4)cc3)n2)cc1 [TCMDC-136004] | 25.82% | – |
| Cc1cccc(-c2c(C)nc(N)nc2N)c1 [TCMDC-138072] | 4.683% | – |
| COc1ccc(Nc2ncc3c(-c4cccc(NC(=O)Cc5ccc(F)cc5)c4)c[nH]c3n2)cc1OC [TCMDC-135252] | -55.08% | – |
| O=C(/C=C/c1ccc(Cl)c(Cl)c1)NCCCCCCN1CCCN(C(=O)Nc2cccc(Cl)c2)CC1 [TCMDC-135939] | -30.78% | – |
| COc1ccc(C(=O)N2CCC3(CC2)C(=O)N(CC(=O)NCC2CCCCC2)CN3c2ccccc2)cc1 [TCMDC-125171] | 3.565% | – |
| Cc1ccc(CN=C(N)NC(=O)c2nc(Cl)c(NCc3ccc(Cl)cc3)nc2N)c(C)c1 [TCMDC-138938] | 26.05% | – |
| Cc1cnc(C(=O)Nc2cccc(-c3ccc(-c4nc5cc(C(F)(F)F)ccc5[nH]4)s3)c2)cn1 [TCMDC-137028] | 12.51% | – |
| O=C(NCCN1CCCCC1)c1ccc(CNC(=O)c2ccc(O)c(-c3ccc(Cl)c(Cl)c3)c2)cc1 [TCMDC-140860] | -11.08% | – |
| CCCNC(=O)c1ccnc(-c2ccc(CNC3Cc4ccccc4C3)cc2)c1 [TCMDC-134255] | 1.364% | – |
| CC(CNC(=O)C(c1cc2ccccc2o1)N1CCN(C(c2ccccc2)c2ccccc2)CC1)c1ccccc1 (centres unmarked) [TCMDC-141010] | 11.08% | – |
| CN(C)c1cccc2c1nc(-c1ccc3c(c1)CCO3)n2CCNCc1ccccc1 [TCMDC-134062] | 5.243% | – |
| COc1cc2nc(N3CCC(CCCC4CCNCC4)CC3)nc(NCc3ccccn3)c2cc1OC [TCMDC-138494] | 104% | – |
| COc1cccc(OC(C)(C)c2nc(N[C@@H](C)c3ccccc3)c3cn[nH]c3n2)c1 [TCMDC-136619] | 13.05% | – |
| Cc1cnc(-c2ccc(NC(=O)N3CCc4cc5nccc(N6CCN7CCC[C@H]7C6)c5cc43)c3ccccc23)o1 [TCMDC-140052] | -7.754% | – |
| COc1cc(-c2nc(-c3ccc4c(c3)CCC4=NO)c(-c3ccncc3)[nH]2)ccc1OCCN1CCCCC1 [TCMDC-141257] | 22.85% | – |
| COc1ccc(-c2cccc(NC(=O)c3cccc(Cl)c3)c2)cc1CN1CCN(C)CC1 [TCMDC-132617] | 28.66% | – |
| Fc1cccc(COc2ccc(-n3ccc4c(NCCCn5ccnc5)ncnc43)cc2Cl)n1 [TCMDC-135092] | -5.729% | – |
| O=C(NC1CCN(CCC[C@]2(c3ccc(Cl)c(Cl)c3)CCCN(C(=O)c3ccccc3)C2)CC1)c1ccc(Cl)cc1 [TCMDC-141713] | -34.58% | – |
| CCNC(=O)Nc1ccc(-c2cccc(-c3nc4c(C)cccc4[nH]3)c2)cc1 [TCMDC-133171] | -9.855% | – |
| Clc1ccc(Nc2nc(NCc3ccccc3)nc(N/N=C/c3ccccn3)n2)cc1 [TCMDC-138557] | 107.3% | – |
| Nc1nc2ccc(S(=O)(=O)Nc3ccc(C(=O)N[C@@H](CCC(=O)O)C(=O)O)c(F)c3)cc2c(=O)[nH]1 [TCMDC-137540] | 7.521% | – |
| O=C(Nc1ccc2c(c1)CCNCC2)c1ccc(-c2ccc(Cl)cc2)cc1 [TCMDC-141480] | 106.4% | – |
| Cc1nc2nc(N)nc(N)c2c(C)c1Cc1ccc(C#N)cc1 [TCMDC-137653] | -12.58% | – |
| CCCNC[C@@H](O)[C@H](Cc1ccccc1)NC(=O)c1cc(NCC)cc(N2CCCC2=O)c1 [TCMDC-138890] | 18.6% | – |

| SMILES | % Inhibition | % Inhibition (% Inhibition) |
| --- | --- | --- |
| CC(C)(Oc1ccc(Cl)cc1)C(=O)NCCC1CCN(CCCCCNC(=O)/C=C/c2ccc(Cl)c(Cl)c2)CC1 [TCMDC-140004] | 87.45% | – |
| CCN(CCCN1CCCCC1)c1cc(C)nc(Nc2ccc3c(c2)CCC3)n1 [TCMDC-132443] | -21.7% | – |
| CCCNC(=O)Nc1ccc(N(C)c2ccnc(NC3CC3)n2)cc1 [TCMDC-138764] | 12.51% | – |
| CC(C)C[C@H]1C(=O)N[C@H](C2Cc3ccccc3C2)C(=O)N1[C@@H](C(=O)Nc1ccccc1OCc1ccccc1)c1ccc(F)cc1F [TCMDC-138775] | -10.16% | – |
| COc1c(C2CCN(CCCCNC(=O)c3ccc(-c4ccc(Cl)cc4)c(OCCN(C)C)c3)CC2)ccc2c1CCCC2 [TCMDC-134371] | 101.9% | – |
| O=C(Nc1ccc([N+](=O)[O-])cc1Br)c1cc2ccccc2nc1Cl [TCMDC-124537] | 29.24% | – |
| Cc1cnc(C(=O)Nc2cccc(-c3csc(-c4nc5ccccc5[nH]4)c3)c2)cn1 [TCMDC-132401] | -83.32% | – |
| Nc1nc(N)c2c(ccc3c2ccn3Cc2ccc(-c3ccccc3)cc2)n1 [TCMDC-137813] | 115.8% | – |
| CN(C)CCN(C)Cc1ccc(-c2cccc(NC(=O)c3ccc(Cl)cc3)c2)cc1 [TCMDC-132631] | 0.8563% | – |
| O=C(Nc1ccc(Oc2ccccc2)cc1)N(Cc1ccc(-c2ccc(CN3CCNCC3)cc2)cc1)C1CCN(Cc2ccccc2)CC1 [TCMDC-139653] | 106.3% | – |
| Cc1cc(OCc2ccncc2)cc2c1C(=O)CC(C)(C)O2 [TCMDC-131314] | 21.7% | – |
| CC(C)c1sc(N2CCN(C)CC2)nc1C(=O)NCCc1cccc(Cl)c1 [TCMDC-134297] | 6.593% | – |
| O=C(NC1CCC(CN2CCC(c3c[nH]c4ccccc34)CC2)CC1)c1cc(-c2ccccc2)c(C(F)(F)F)s1 (centres unmarked) [TCMDC-140356] | 23.32% | – |
| CC(C)CNCc1ccc(-c2cccc(CN(C(=O)NCCc3ccccc3)C3CCN(Cc4ccccc4)CC3)c2)cc1 [TCMDC-140615] | 77.17% | – |
| COc1cc(C(=O)N2CCOC(CCN3CCC(c4ccc(Cl)cc4)CC3)(c3ccc(Cl)c(Cl)c3)C2)cc(OC)c1OC (centres unmarked) [TCMDC-135566] | -3.164% | – |
| CS(=O)(=O)N1CC2(CCN(CCC(NC(=O)/C=C/c3ccccc3)c3ccc(Cl)c(Cl)c3)CC2)c2ccccc21 (centres unmarked) [TCMDC-141763] | 8.889% | – |
| COc1cc(Nc2nccc(N3CCC(NC(=O)Nc4ccc5c(c4)OCO5)C3)n2)cc(OC)c1OC (centres unmarked) [TCMDC-133629] | -90.76% | – |
| CCNc1cc(C)nc(Nc2ccc(NS(=O)(=O)c3cc(OC)ccc3OC)cc2)n1 [TCMDC-124953] | -19.07% | – |
| O=C(Nc1cccc(-c2cccc(-c3nc4ccc(C(F)(F)F)cc4[nH]3)c2)c1)Nc1ccc(F)c(F)c1F [TCMDC-133229] | 80.27% | – |
| COc1ccc(CN2CCN(CCCCNC(=O)c3ccc(NC(=O)c4ccc(Cl)cc4)cc3)CC2)c(OC)c1 [TCMDC-138280] | 2.758% | – |
| O=C(Nc1ccc(S(=O)(=O)NCCCN2CCOCC2)cc1)c1cc(-c2ccccc2)n[nH]1 [TCMDC-125046] | -31.32% | – |
| O=C(C=Cc1ccc(F)c(Br)c1)N1CCC(CN2CCC(c3c[nH]c4ccccc34)CC2)CC1 [TCMDC-139914] | -25.75% | – |
| c1ccc2c(NCCCCCCCCCNc3ccnc4ccccc34)ccnc2c1 [TCMDC-137750] | 102.2% | – |
